Data from PubChem BioAssay AID1159580 (chemical genetic matrix, 2015).
Where “and” joins values, the source holds several entries; their conditions need not be identical. Equal values may be shown once. Among all 5,500 compounds or so, about 2,000 (36%) were called active. Not shown: some 18% with an inconclusive outcome. No stated cut-off is given here; in the data, active means normalized growth mostly below about 0.91 (no sharp cut-off); inconclusive means no clear call, values can overlap the other calls; inactive means mostly above about 0.92. The list shows a part of the results.

Test: chemical genetic growth profiling, strain panel (AID 1159580);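 further: tested at 20 µM; growth read once vehicle control cultures reached saturation at 30 °C; 1 = growth at the plate median or of vehicle wells; lower values mean less growth of the strain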
Settings: growth OD

Measured: normalized growth

CC[N+](CC)(CC)CCOc1cccc(OCC[N+](CC)(CC)CC)c1OCC[N+](CC)(CC)CC
inactive: S. cerevisiae deletion strains, locus YJR066W, strain TOR1, hits give low values 0.953 | S. cerevisiae deletion strains, locus YKL009W, strain mrt4, hits give low values 0.99 | S. cerevisiae deletion strains, locus YKL068W, hits give low values 1 | S. cerevisiae deletion strains, locus YKL085W, strain MDH1 (second series), hits give low values 1.02 | S. cerevisiae deletion strains, locus YKL085W, strain MDH1, hits give low values 1.02 | S. cerevisiae deletion strains, locus YKL160W, strain elf1, hits give low values 1.04 | S. cerevisiae deletion strains, locus YKR001C, strain vps1, hits give low values 1 | S. cerevisiae deletion strains, locus YKR026C, strain gcn3, hits give low values 1.01 | S. cerevisiae deletion strains, locus YKR091W, strain srl3, hits give low values 1.02 | S. cerevisiae deletion strains, locus YLL001W, strain dnm1, hits give low values 1.04 | S. cerevisiae deletion strains, locus YLL026W, hits give low values 1.01 | S. cerevisiae deletion strains, locus YLL041C, strain sdh2, hits give low values 1.01 | S. cerevisiae deletion strains, locus YLR027C, strain aat2, hits give low values 1.02 | S. cerevisiae deletion strains, locus YLR039C, strain RIC1, hits give low values 1.11 | S. cerevisiae deletion strains, locus YLR058C, strain SHM2, hits give low values 1.03 | S. cerevisiae deletion strains, locus YLR102C, strain apc9, hits give low values 1.01 | S. cerevisiae deletion strains, locus YLR113W, strain HOG1, hits give low values 0.977 | S. cerevisiae deletion strains, locus YLR221C, strain rsa3, hits give low values 1.02 | S. cerevisiae deletion strains, locus YLR258W, strain gsy2, hits give low values 1.01 | S. cerevisiae deletion strains, locus YLR262C, strain YPT6 (second series), hits give low values 1.05 | S. cerevisiae deletion strains, locus YLR262C, strain YPT6, hits give low values 1.07 | S. cerevisiae deletion strains, locus YLR268W, strain sec22, hits give low values 1.01 | S. cerevisiae deletion strains, locus YLR320W, strain mms22, hits give low values 1.03 | S. cerevisiae deletion strains, locus YLR330W, strain CHS5, hits give low values 1.01 | S. cerevisiae deletion strains, locus YLR342W, strain FKS1 (second series), hits give low values 0.996 | S. cerevisiae deletion strains, locus YLR342W, strain FKS1, hits give low values 1.02 | S. cerevisiae deletion strains, locus YLR357W, strain rsc2, hits give low values 1 | S. cerevisiae deletion strains, locus YLR370C, strain arc18, hits give low values 1.01 | S. cerevisiae deletion strains, locus YLR371W, strain rom2, hits give low values 1.01 | S. cerevisiae deletion strains, locus YLR384C, strain iki3, hits give low values 1.02 | S. cerevisiae deletion strains, locus YLR418C, strain cdc73, hits give low values 1.02 | S. cerevisiae deletion strains, locus YML016C, strain PPZ1, hits give low values 1.01 | S. cerevisiae deletion strains, locus YML032C, strain rad52, hits give low values 1 | S. cerevisiae deletion strains, locus YML120C, strain ndi1, hits give low values 1.03 | S. cerevisiae deletion strains, locus YML124C, strain tub3, hits give low values 1.01 | S. cerevisiae deletion strains, locus YMR058W, strain fet3, hits give low values 1.01 | S. cerevisiae deletion strains, locus YMR078C, strain ctf18, hits give low values 1.02 | S. cerevisiae deletion strains, locus YMR125W, strain sto1, hits give low values 1.01 | S. cerevisiae deletion strains, locus YMR129W, hits give low values 1.01 | S. cerevisiae deletion strains, locus YMR205C, strain PFK2, hits give low values 1.03 | S. cerevisiae deletion strains, locus YMR223W, strain ubp8, hits give low values 1.02 | S. cerevisiae deletion strains, locus YMR231W, strain pep5, hits give low values 1.01 | S. cerevisiae deletion strains, locus YMR263W, strain SAP30, hits give low values 0.995 | S. cerevisiae deletion strains, locus YMR307W, strain GAS1, hits give low values 1.02 | S. cerevisiae deletion strains, locus YNL067W, strain RPL9B, hits give low values 1.01 | S. cerevisiae deletion strains, locus YNL071W, strain lat1, hits give low values 1.01 | S. cerevisiae deletion strains, locus YNL128W, strain TEP1, hits give low values 1.02 | S. cerevisiae deletion strains, locus YNL153C, strain GIM3, hits give low values 1.01 | S. cerevisiae deletion strains, locus YNL175C, strain NOP13, hits give low values 0.987 | S. cerevisiae deletion strains, locus YNL183C, strain NPR1, hits give low values 0.969 | S. cerevisiae deletion strains, locus YNL197C, strain WHI3, hits give low values 0.987 | S. cerevisiae deletion strains, locus YNL209W, strain ssb2, hits give low values 1.02 | S. cerevisiae deletion strains, locus YNL224C, strain SQS1, hits give low values 0.997 | S. cerevisiae deletion strains, locus YNL233W, strain BNI4, hits give low values 1.02 | S. cerevisiae deletion strains, locus YNL248C, strain rpa49, hits give low values 1 | S. cerevisiae deletion strains, locus YNL250W, strain rad50, hits give low values 1.05 | S. cerevisiae deletion strains, locus YNL271C, strain bni1, hits give low values 1.01 | S. cerevisiae deletion strains, locus YNL298W, strain CLA4, hits give low values 1.01 | S. cerevisiae deletion strains, locus YNL307C, strain MCK1, hits give low values 1.02 | S. cerevisiae deletion strains, locus YNL322C, strain KRE1 (second series), hits give low values 1.02 | S. cerevisiae deletion strains, locus YNL322C, strain KRE1, hits give low values 1 and 1.01 | S. cerevisiae deletion strains, locus YNR049C, strain mso1, hits give low values 1.02 | S. cerevisiae deletion strains, locus YNR052C, strain pop2, hits give low values 1.02 | S. cerevisiae deletion strains, locus YOL006C, strain TOP1, hits give low values 1.04 | S. cerevisiae deletion strains, locus YOL012C, strain htz1 0.763 | S. cerevisiae deletion strains, locus YOL147C, strain pex11, hits give low values 1 | S. cerevisiae deletion strains, locus YOR001W, strain rrp6, hits give low values 1 | S. cerevisiae deletion strains, locus YOR061W, strain CKA2, hits give low values 1.01 | S. cerevisiae deletion strains, locus YOR069W, strain VPS5, hits give low values 1.01 | S. cerevisiae deletion strains, locus YOR070C, strain gyp1, hits give low values 1.02 | S. cerevisiae deletion strains, locus YOR080W, strain dia2, hits give low values 1.02 | S. cerevisiae deletion strains, locus YOR083W, strain WHI5 (second series), hits give low values 0.998 | S. cerevisiae deletion strains, locus YOR083W, strain WHI5, hits give low values 1.04 | S. cerevisiae deletion strains, locus YOR106W, strain vam3, hits give low values 1.02 | S. cerevisiae deletion strains, locus YOR136W, strain idh2, hits give low values 1 | S. cerevisiae deletion strains, locus YOR144C, strain elg1, hits give low values 1.01 | S. cerevisiae deletion strains, locus YOR184W, strain ser1, hits give low values 1.04 | S. cerevisiae deletion strains, locus YOR231W, strain MKK1, hits give low values 1 | S. cerevisiae deletion strains, locus YOR265W, strain rbl2, hits give low values 1.01 | S. cerevisiae deletion strains, locus YOR270C, strain vph1, hits give low values 1.04 | S. cerevisiae deletion strains, locus YOR290C, strain snf2, hits give low values 0.958 | S. cerevisiae deletion strains, locus YOR316C, strain cot1, hits give low values 1.02 | S. cerevisiae deletion strains, locus YPL051W, strain arl3, hits give low values 1.01 | S. cerevisiae deletion strains, locus YPL055C, strain LGE1, hits give low values 1.02 | S. cerevisiae deletion strains, locus YPL078C, strain atp4, hits give low values 1.02 | S. cerevisiae deletion strains, locus YPL106C, strain sse1, hits give low values 1.02 | S. cerevisiae deletion strains, locus YPL240C, strain hsp82, hits give low values 1 | S. cerevisiae deletion strains, locus YPL256C, strain CLN2, hits give low values 1.05 | S. cerevisiae deletion strains, locus YPR119W, strain clb2, hits give low values 1.02 | S. cerevisiae deletion strains, locus YPR141C, strain kar3, hits give low values 1.02 | S. cerevisiae deletion strains, locus YPR163C, strain tif3, hits give low values 1.02 | S. cerevisiae deletion strains, locus YPR167C, strain met16, hits give low values 1.02 | S. cerevisiae deletion strains, strain wtn01, hits give low values 0.996 | S. cerevisiae strains, strain wild type, hits give low values 1.01
